The whole screen tested about 310,000 compounds, of which about 14,000 (4.5%) showed an effect of 50% or more. Effects have a minus sign here. The full list was thinned out, with strong results kept by preference.
The molecules below were run against human ether-à-go-go-related gene (hERG) potassium channel (human, UniProt Q12809) (assay: primary screen, population patch clamp on CHO cells stably expressing hERG; higher = less effect of the substance).
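Note: peak tail current of the secondary pulse compared with the same well before compound.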

human ether-à-go-go-related gene (hERG) potassium channel, sequence (Q12809 whole entry, looked up): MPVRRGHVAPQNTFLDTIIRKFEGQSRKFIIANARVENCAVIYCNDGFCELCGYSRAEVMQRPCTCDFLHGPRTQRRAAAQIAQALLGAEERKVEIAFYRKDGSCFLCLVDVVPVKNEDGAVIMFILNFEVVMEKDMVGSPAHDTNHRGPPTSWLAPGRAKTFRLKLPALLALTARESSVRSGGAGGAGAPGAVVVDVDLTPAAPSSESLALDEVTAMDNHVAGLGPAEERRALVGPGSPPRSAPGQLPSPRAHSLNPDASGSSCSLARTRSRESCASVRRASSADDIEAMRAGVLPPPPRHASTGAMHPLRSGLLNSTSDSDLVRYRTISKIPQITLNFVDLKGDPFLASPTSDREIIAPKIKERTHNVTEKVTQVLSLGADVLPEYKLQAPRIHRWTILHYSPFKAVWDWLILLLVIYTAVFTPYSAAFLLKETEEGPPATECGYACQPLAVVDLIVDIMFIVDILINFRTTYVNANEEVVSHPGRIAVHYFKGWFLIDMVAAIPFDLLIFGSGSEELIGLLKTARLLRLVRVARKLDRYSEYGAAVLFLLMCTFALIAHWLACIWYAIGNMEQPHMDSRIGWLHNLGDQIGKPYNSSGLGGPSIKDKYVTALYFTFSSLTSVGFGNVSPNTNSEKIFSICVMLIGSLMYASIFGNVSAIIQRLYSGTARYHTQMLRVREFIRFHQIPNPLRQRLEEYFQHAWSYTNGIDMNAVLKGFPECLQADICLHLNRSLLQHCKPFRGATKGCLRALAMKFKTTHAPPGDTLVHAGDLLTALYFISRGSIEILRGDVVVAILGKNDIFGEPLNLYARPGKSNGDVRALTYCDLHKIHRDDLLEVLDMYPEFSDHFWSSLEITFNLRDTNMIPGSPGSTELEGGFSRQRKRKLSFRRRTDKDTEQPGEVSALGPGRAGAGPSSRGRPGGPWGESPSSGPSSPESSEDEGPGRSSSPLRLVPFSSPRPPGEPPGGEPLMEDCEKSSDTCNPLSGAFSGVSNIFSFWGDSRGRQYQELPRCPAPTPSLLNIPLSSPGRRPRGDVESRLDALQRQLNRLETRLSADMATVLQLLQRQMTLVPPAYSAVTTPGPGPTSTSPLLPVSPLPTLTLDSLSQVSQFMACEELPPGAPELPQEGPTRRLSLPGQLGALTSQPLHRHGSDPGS

Structure (SMILES) | hERG current change (%, negative = inhibition) at 10uM
O=C(NC1CC1)C1CCN(C2CCN(C(=O)/C=C/c3cccc(F)c3F)CC2)CC1 | -22.1%
CCOc1cccc2sc(N(CCCN(C)C)C(=O)c3ccc(S(=O)(=O)N(C)c4ccccc4)cc3)nc12.Cl | -83.7%
COc1ccc(NC(=O)CCC(=O)Nc2ccc3nc(N4CCOCC4)cc(C)c3c2)c(OC)c1 | 16.5%
O=C(COc1ccc([N+](=O)[O-])cc1)Nc1ccc(CN2CCOCC2)cc1 | -52.3%
COc1ccc(C(=O)c2c[nH]c(C(=O)N=CN(C)C)c2)cc1 | 10.2%
COc1ccc(NC(=O)c2ccccc2NC(=O)C2CC=CCC2C(=O)O)cc1 (stereo not shown) | 15.6%
COc1ccc(C(=O)NC2CCN(CC(=O)NC3CCCCC3)CC2)cc1 | -17.3%
Cl.N=c1sccn1CC(=O)Nc1cccc(S(N)(=O)=O)c1 | 12.5%
Cc1ccc(-c2nn(-c3ccccc3Cl)cc2C(=O)NCC2CCCO2)cc1 (stereo not shown) | -0.0276%
CCc1ccc(NC(=O)CC2C(=O)N(c3ccc(C)cc3)C(=O)N2CCc2ccncc2)cc1 (stereo not shown) | -55.8%
CC1CCN(c2ccc3nnc(CCC(=O)Nc4ccc(F)cc4)n3n2)CC1 | -39.6%
Cc1ccc(Cn2ccsc2=NC(=O)COC(=O)C(C)C)cc1 | -15.3%
O=C(CSc1nc2ccccc2[nH]1)Nc1ccc(N2CCOCC2)cc1 | 8.65%
CN1CCN(CC(=O)Nc2ccc([N+](=O)[O-])cc2C(=O)c2ccccc2)CC1 | -84.6%
COc1ccc(NC(=O)CCN2CCN(S(=O)(=O)c3ccc(Cl)cc3)CC2)cc1 | -27.1%
CN1Cc2ccccc2CC1CNCc1c(C(=O)N2CCCC2)nc2ccccn12 (stereo not shown) | -73.5%
O=C(Cc1ccccc1)N/N=C/c1cccnc1 | 20.3%
Cc1ccc(Cn2c(=N)c(C(=O)NCCN3CCOCC3)cc3c(=O)n4ccccc4nc32)cc1 | -63.2%
CCOC(=O)c1c(NC(=O)c2cccc(N3C(=O)CCC3=O)c2)sc(C)c1C | 5.4%
CC(=O)OCC[C@H](NS(=O)(=O)OCC(Cl)(Cl)Cl)c1ccccc1 | 1.61%
COC(=O)c1[nH]c2c(c1C)C(=O)CC(c1ccc(OC)c(OC)c1)C2 (stereo not shown) | -0.262%
O=c1ccc2cc(S(=O)(=O)N3CCN(c4cc(Cl)ccc4Cl)CC3)ccc2o1 | -20.7%

Structure (SMILES) | hERG current change (%, negative = inhibition) at 10uM
COCC1CCCCN1C(=O)C1CCN(c2nc(-c3ccccc3)nc3c2CCC3)CC1 (stereo not shown) | -29.2%
CCc1nnc(NC(=O)C2CC(=O)N(c3ccc4c(c3)OCCO4)C2)s1 (stereo not shown) | 4.32%
Cc1ccc(CNCCCSc2nc(C)cc(C)n2)cc1.Cl | -52.3%
Cc1cc(Nc2ccc(N3CCOCC3)cc2)c2cccc(C)c2n1.Cl | -56.6%
Cc1cc(=O)oc2cc(Oc3ccc(C(N)=O)cc3[N+](=O)[O-])ccc12 | -20.7%
Cc1ccccc1/C=N/NC(=O)Cc1ccc(Cl)cc1 | 17%
COc1ccc(OC)c(NC(=O)Cn2c(CCC(=O)O)ccc2-c2ccc(C)cc2)c1 | -7.22%
Cc1ccc(-n2ncc3c2CC(C)(C)CC3NC(=O)CCc2c(C)noc2C)cc1 (stereo not shown) | -32.3%
CCOC(=O)Cc1csc(NC(=O)NC2(C(F)(F)F)Oc3ccc(Cl)cc3O2)n1 (stereo not shown) | 15.8%
COc1ccc(C(=O)C2CCCN(Cc3cnc(N4CCCC4)s3)C2)cc1OC (stereo not shown) | -44%
Cl.OC(CN1C2=NCCCN2c2ccccc21)c1ccc2c(c1)OCO2 (stereo not shown) | -70.2%
O=C(c1sc2ccccc2c1Cl)N1CCN(CCc2ccccn2)CC1 | -60.5%
COc1ccc(C(=O)Nc2ccc(N3CCOCC3)cc2)cc1S(=O)(=O)NC1CCCC1 | 13.1%
C=CCNC(=S)NNC(=O)c1ccncc1 | 1.85%
CCCCn1c(N)c(N(CC(C)C)C(=O)c2ccc(-c3ccc(Cl)cc3)o2)c(=O)[nH]c1=O | 1.07%
O=C(CCN1C(=O)/C(=C/c2ccc(Cl)cc2)SC1=S)NCCCn1ccnc1 | -23.4%
COc1ccc(C(=O)CC(=O)C(=O)Nc2ccc(C)c(C)c2)cc1 | -12.2%
CC(=O)c1ccc(-c2nc3ccccc3n2C)o1 | 12.7%
COc1ccc(Nc2cnn(-c3nc4ccccc4s3)c(=O)c2Cl)cc1 | -3.58%
O=C(N/N=C/c1cccc([N+](=O)[O-])c1)C1CC(=O)N(c2ccc(Cl)cc2)C1 (stereo not shown) | -82.1%
CSc1ccc(CN(C)CC(=O)N(C)CC(=O)Nc2ccccc2Br)cc1 | -56.9%
COc1ccc(NC(=O)CN(C)C(=O)CCCNC(=O)c2ccc(Cl)cc2)cc1 | -30.8%

Structure (SMILES) | hERG current change (%, negative = inhibition) at 10uM
CCNC(=O)COc1ccc(S(=O)(=O)Nc2ccccc2)cc1 | -1.85%
O=C(NC1CCN(Cc2ccccc2)CC1)c1cccc(Br)c1 | -63.8%
O=c1[nH]c(=O)n(Cc2ccccc2)c(O)c1C=NCCCn1ccnc1 | 1.23%
COc1cccc(CN(C)C(=O)C2CC(=O)N(c3ccc4c(c3)OCCO4)C2)c1 (stereo not shown) | 12.1%
CN1CCN(C(=O)CCN2C(=O)/C(=C/c3ccccc3Cl)SC2=S)CC1 | 9.65%
COc1cc(NC(=O)C(C)N2CCN(C(=O)C3CC3)CC2)cc(OC)c1 (stereo not shown) | -16.1%
CC1c2cccn2CCN1S(=O)(=O)c1ccc(F)cc1 (stereo not shown) | -52.3%
Cc1ccccc1CC1(CO)CCCN(Cc2nc(-c3cccs3)oc2C)C1 (stereo not shown) | -61.1%
O=C(O)C1CSC(CCc2ccccc2)N1 (stereo not shown) | 14%
CCC1CCCCN1CC(O)COCc1cccc(OC)c1 (stereo not shown) | 3.15%
CCN1CCCC1CNCc1cccc(OC)c1OCc1ccccc1.Cl (stereo not shown) | -26.9%
O=C(Nc1cccc(F)c1)Nc1ccc(Cl)cn1 | 7.51%
CCCC(c1nnnn1CCc1ccccc1)N1CCN(C(=O)c2ccco2)CC1 (stereo not shown) | -49.3%
Cc1ccccc1S(=O)(=O)Cc1ccc(C(=O)NCCCN2CCN(C)CC2)o1 | -1.6%
O=C(Nc1cccc(S(=O)(=O)N2CCOCC2)c1)c1ccc2ccccc2n1 | -1.59%
Cn1cc(C(c2ccccc2OCC(=O)O)c2cn(C)c3ccccc23)c2ccccc21 | 3.58%
Cc1ccc(S(=O)(=O)NNC(=O)C2CCCCC2)cc1 | 9.57%
Cc1ccc(C)c(S(=O)(=O)N2CCN(C(=O)CCC(=O)NCc3ccc(Cl)cc3)CC2)c1 | -65.1%
O=[N+]([O-])c1ccc(NCCCNS(=O)(=O)c2ccccc2)cc1 | -64.7%
CC(=O)c1cccc(NC(=O)c2ccc(NC(=O)CC3SC(N4CCCCC4)=NC3=O)cc2)c1 (stereo not shown) | 10.3%
CCC1CCCCN1C(=O)COC(=O)CN(C)S(=O)(=O)c1ccc(NC(C)=O)cc1 (stereo not shown) | 7.22%
C=CCn1c(=N)c(C#N)cc2c(=O)n3ccccc3nc21 | -35.3%

Structure (SMILES) | hERG current change (%, negative = inhibition) at 10uM
CCOc1ccccc1NC(=O)c1ccc(Cl)c(NC(=O)CC(c2ccccc2)c2ccccc2)c1 | 2.16%
C=C(c1ccccc1)P(=O)(O)O | 17.8%
OCC1(CCOc2ccccc2)CCN(CCCn2cccn2)CC1 | -73.1%
O=C(c1cnn2ccccc12)N1CCc2ccccc21 | 0.772%
Cn1c2ccccc2c2nnc(SCC(N)=O)nc21 | -7.5%
O=C(Nc1ccccc1N1CCCC1)C1CC(=O)N(Cc2ccccc2)C1 (stereo not shown) | -44.4%
CCOC(=O)/C(C#N)=N/Nc1c(S(=O)(=O)Cc2ccco2)csc1C(=O)OC | 11.4%
Nc1c(-c2ccccc2)cnn1-c1cccc(C(F)(F)F)c1 | 1.64%
CCNc1nn2ccccc2c1/C=C(\C#N)C(=O)OCC | -4.06%
Cc1c(C(=O)NCC2COc3ccccc3O2)oc2ccc(S(=O)(=O)N3CC(C)CC(C)C3)cc12 (stereo not shown) | 12.4%
COc1cccc(C(=O)NCC(=O)OCC(=O)c2ccccc2)c1 | 2.59%
CCC(=O)Nc1ccc(NC(=O)c2cccc3ccccc23)cc1 | 23.9%
N/C(=N\OC(=O)COc1ccc(Br)cc1)c1cccnc1 | -3.21%
Cc1ccc(C)c(C(C)NC(=O)c2ccncc2)c1 (stereo not shown) | -7.4%
COc1ccc(CCNC(=S)N2CCN(S(=O)(=O)c3ccc(Cl)cc3)CC2)cc1 | 22%
NNC(=O)c1cccc(S(=O)(=O)Nc2cccc(C(F)(F)F)c2)c1 | 1.4%
COc1ccccc1N1C(=O)CC(N2CCN(c3ccc(F)cc3)CC2)C1=O (stereo not shown) | -1.99%
O=[N+]([O-])CC(=Nc1ccc(Cl)cc1)N/N=C\c1oc(O)c2ccccc12 | 5.58%
C=CCOc1cccc(C2C(C(=O)c3ccc(C)o3)=C(O)C(=O)N2CCCn2ccnc2)c1 (stereo not shown) | 9.13%
Cn1c(N2CCN(C(=O)NC34CC5CC(CC(C5)C3)C4)CC2)nc2ccccc21 | 23.2%
CC1(C)N(OCc2ccccc2)C(=O)C(=O)N(OCc2ccccc2)C1(C)C | -6.11%
Cn1cc(CN2CCC(n3nccc3NC(=O)C3CCCC3)CC2)cn1 | 12.6%
